PubChem BioAssay (NCI)
The panel holds about 83,000 compounds, 20% with a hit somewhere; the sample as a whole holds those more often.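 Single-concentration screen, 48 h exposure, 96-well plates. Endpoint: percent growth. Below 10 = active.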

Tests used:
Assay in all cases: NCI-60 one-dose screen, 48 h (100 = growth as untreated, 0 = no growth, -100 = all killed)
Settings in all cases: 10 µM unless noted
DU-145 prostate = tested on: DU-145 prostate
K-562 leukemia = tested on: K-562 leukemia
MALME-3M melanoma = tested on: MALME-3M melanoma
MDA-MB-231 breast = tested on: MDA-MB-231 breast
RXF 393 renal = tested on: RXF 393 renal
SF-268 CNS = tested on: SF-268 CNS
SF-295 CNS = tested on: SF-295 CNS
SF-539 CNS = tested on: SF-539 CNS
UACC-257 melanoma = tested on: UACC-257 melanoma
M14 melanoma = tested on: M14 melanoma
HCT-15 colon = tested on: HCT-15 colon
HT29 colon = tested on: HT29 colon
SNB-75 CNS = tested on: SNB-75 CNS
SNB-19 CNS = tested on: SNB-19 CNS
U251 CNS = tested on: U251 CNS
PC-3 prostate = tested on: PC-3 prostate
LOX IMVI melanoma = tested on: LOX IMVI melanoma
SK-MEL-28 melanoma = tested on: SK-MEL-28 melanoma
UACC-62 melanoma = tested on: UACC-62 melanoma
SK-MEL-5 melanoma = tested on: SK-MEL-5 melanoma

Measured: growth

CC1CCC(C(C)C)C(NNC(N)=O)C1 (stereo not drawn)
inactive: DU-145 prostate 106% | K-562 leukemia 101% | MALME-3M melanoma 110% | MDA-MB-231 breast 97.5% | RXF 393 renal 101% | SF-268 CNS 106% | SF-295 CNS 103% | SF-539 CNS 110% | UACC-257 melanoma 87.3% | M14 melanoma 106% | HCT-15 colon 112% | HT29 colon 102% | SNB-75 CNS 102% | SNB-19 CNS 98.4% | U251 CNS 92.4% | PC-3 prostate 86.2% | LOX IMVI melanoma 100% | SK-MEL-28 melanoma 120%

CC(=O)OC(C)C(=O)NCC(C)O (stereo not drawn)
inactive: DU-145 prostate 104% | K-562 leukemia 97.9% | MALME-3M melanoma 108% | MDA-MB-231 breast 124% | RXF 393 renal 113% | SF-268 CNS 100% | SF-539 CNS 102% | UACC-257 melanoma 108% | M14 melanoma 97.8% | HCT-15 colon 100% | HT29 colon 110% | SNB-75 CNS 93.2% | SNB-19 CNS 110% | PC-3 prostate 96.6% | UACC-62 melanoma 122% | LOX IMVI melanoma 101% | SK-MEL-28 melanoma 105%

Nc1ncnc2c1ncn2C1OC(COP(=O)(O)O)C(O)C1O (stereo not drawn)
inactive: DU-145 prostate 120% | K-562 leukemia 119% | MDA-MB-231 breast 102% | RXF 393 renal 131% | SF-268 CNS 126% | SF-539 CNS 105% | UACC-257 melanoma 110% | M14 melanoma 111% | HCT-15 colon 109% | HT29 colon 114% | SNB-75 CNS 93.1% | SNB-19 CNS 103% | U251 CNS 112% | PC-3 prostate 101% | SK-MEL-5 melanoma 117% | UACC-62 melanoma 104% | LOX IMVI melanoma 108% | SK-MEL-28 melanoma 119%

COc1ccc(Nc2ccc3ccccc3c2)cc1
inactive: DU-145 prostate 83.2% | K-562 leukemia 31.6% | MDA-MB-231 breast 77.9% | RXF 393 renal 58.6% | SF-268 CNS 81.2% | SF-295 CNS 79.6% | SF-539 CNS 93.1% | M14 melanoma 72.9% | HCT-15 colon 78.2% | HT29 colon 64.9% | SNB-75 CNS 64.3% | SNB-19 CNS 79.5% | PC-3 prostate 71.5% | UACC-62 melanoma 62.1% | LOX IMVI melanoma 74.2% | SK-MEL-28 melanoma 89.8%

Cl
inactive: DU-145 prostate 119% | MALME-3M melanoma 116% | MDA-MB-231 breast 115% | RXF 393 renal 117% | SF-268 CNS 116% | SF-295 CNS 99.2% | SF-539 CNS 111% | UACC-257 melanoma 105% | M14 melanoma 107% | HCT-15 colon 102% | HT29 colon 106% | SNB-75 CNS 96.9% | SNB-19 CNS 99.3% | U251 CNS 102% | PC-3 prostate 106% | UACC-62 melanoma 105% | LOX IMVI melanoma 97% | SK-MEL-28 melanoma 136%

OCC1OC(O)C(O)C(O)C1O (stereo not drawn)
inactive: DU-145 prostate 120% | K-562 leukemia 110% | MALME-3M melanoma 180% | MDA-MB-231 breast 116% | RXF 393 renal 124% | SF-268 CNS 102% | SF-295 CNS 102% | SF-539 CNS 102% | UACC-257 melanoma 114% | M14 melanoma 101% | HCT-15 colon 97.2% | HT29 colon 92.5% | SNB-19 CNS 107% | U251 CNS 113% | PC-3 prostate 92.2% | UACC-62 melanoma 117% | LOX IMVI melanoma 100%

OC1COC(OCc2ccccc2)C(O)C1O (stereo not drawn)
inactive: DU-145 prostate 105% | K-562 leukemia 97.9% | MALME-3M melanoma 78.7% | MDA-MB-231 breast 109% | RXF 393 renal 103% | SF-268 CNS 106% | SF-295 CNS 101% | SF-539 CNS 105% | M14 melanoma 96.8% | HCT-15 colon 98% | HT29 colon 111% | SNB-75 CNS 90.5% | U251 CNS 95.4% | PC-3 prostate 105% | UACC-62 melanoma 106% | SK-MEL-28 melanoma 104%

COc1cc(C(O)C2C(=O)OCC2C2(c3ccc4c(c3)OCO4)SCCCS2)cc(OC)c1OC (stereo not drawn)
inactive: DU-145 prostate 103% | K-562 leukemia 97.7% | MALME-3M melanoma 91.1% | MDA-MB-231 breast 95.3% | RXF 393 renal 101% | SF-268 CNS 94.3% | SF-295 CNS 92.9% | SF-539 CNS 102% | UACC-257 melanoma 104% | M14 melanoma 96.8% | HCT-15 colon 96.6% | HT29 colon 102% | SNB-19 CNS 96.4% | U251 CNS 100% | PC-3 prostate 84.1% | SK-MEL-5 melanoma 99.1% | UACC-62 melanoma 87.5% | SK-MEL-28 melanoma 108%
